Giardia FBPA inh = qHTS Assay for Inhibitors of Fructose-1,6-bisphosphate Aldolase from Giardia Lamblia. Potency, µM (highest dose often 59.6 µM), without a hit: at the highest dose activity, negative = inhibition, usual class: inhibitors. A8B2U2. purified Giardia FBPA. 0.71% of 290,000 active; note: nearly all actives have a fitted effect of over 55% in size
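40 nM FBPA preincubated 10 min at RT with compound (up to 57.5 uM final), then substrate plus GAPDH/TPI/NAD/arsenate coupling and diaphorase/resazurin added. Fluorescence read after 20 min at RT, 525/598 nm.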
AMA1-RON2 inh = qHTS for Inhibitors of AMA1-RON; Towards Development of Antimalarial Drug Lead: Primary Screen; 0.2% of 360,000 active; Plasmodium falciparum AMA1 (3D7) - RON2 peptide interaction; Potency, µM (series often up to 58.2 µM), without a hit: at the highest dose activity change, negative = inhibition, most hits filed as inhibitors; AlphaScreen AMA1-biotinylated RON2 peptide binding;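 note: 0% = vehicle wells and -100% = peptide control; nearly all actives have a fitted effect of over 45% in size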
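AMA1 (3D7) with his tag at 25 nM final met compounds first, then biotinylated RON2 peptide at 25 nM; detection used donor plus acceptor beads, 10 µg/mL apiece, read by AlphaScreen after 30 min at room temperature.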
AmpC inh no detg = qHTS Inhibitors of AmpC Beta-Lactamase (assay without detergent); AID 485341, 2010; AmpC nitrocefin hydrolysis, absorbance 480 nm, 0.0001% Triton; P00811; Potency, µM (titrated, usually from 57.1 µM), without a hit: at the highest dose activity change, negative = inhibition, usual class: inhibitors; 0.52% of 330,000 active;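 note: plate controls were no compound for no effect and no enzyme for full effect; nearly all actives have a fitted effect of over 20% in size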
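AmpC (5.3 nM in the dispensed reagent) in 20 mM phosphate pH 7.0 with 0.01% (detergent screen) or 0.0001% Triton X-100 was preincubated with compounds for 15 min at room temperature. Nitrocefin was then added from an 800 uM solution, and hydrolysis was followed at 480 nm.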
AmpC inh detg = qHTS Inhibitors of AmpC Beta-Lactamase (assay with detergent) | Potency, µM (titrated, usually from 114 µM), for the others: at the top dose activity change, negative = inhibition, most hits filed as inhibitors | AmpC hydrolysis of nitrocefin, absorbance 480 nm, 0.01% Triton | P00811 | 0.041% of 370,000 active | AID 485294, 2010;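 note: 0% = no-compound wells and -100% = no-enzyme wells; nearly all actives have a fitted effect of over 25% in size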
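20 mM phosphate pH 7.0 + 0.01% (detergent screen) or 0.0001% Triton X-100; 5.3 nM AmpC reagent; cpd preinc 15 min RT; nitrocefin (800 uM stock) to start; A480 q20 s × 4 min; Activity was normalised to no-enzyme and no-compound control wells.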
LmPK inhibitor = qHTS Assay for Inhibitors of Leishmania Mexicana Pyruvate Kinase (LmPK); purified LmPK, Kinase-Glo ATP luminescence, 1 h; 0.37% of 290,000 active; Q27686; Potency, µM (titrated, usually from 57.5 µM), inactives show at the top dose activity change, negative = inhibition, hits mostly inhibitors
Target sequence (Q27686 whole entry, looked up): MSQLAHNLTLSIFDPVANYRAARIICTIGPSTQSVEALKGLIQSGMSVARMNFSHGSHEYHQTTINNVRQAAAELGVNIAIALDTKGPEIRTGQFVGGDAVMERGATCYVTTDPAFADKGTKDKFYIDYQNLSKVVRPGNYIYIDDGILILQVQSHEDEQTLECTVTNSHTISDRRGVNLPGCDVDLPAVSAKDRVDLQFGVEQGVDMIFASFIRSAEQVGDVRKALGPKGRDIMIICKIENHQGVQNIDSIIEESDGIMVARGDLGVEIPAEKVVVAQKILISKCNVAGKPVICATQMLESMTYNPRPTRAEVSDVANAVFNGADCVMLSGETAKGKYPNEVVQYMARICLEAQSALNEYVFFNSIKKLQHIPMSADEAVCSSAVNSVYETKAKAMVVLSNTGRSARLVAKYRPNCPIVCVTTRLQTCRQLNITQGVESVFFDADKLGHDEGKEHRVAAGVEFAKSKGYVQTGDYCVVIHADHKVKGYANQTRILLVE
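Purified LmPK (0.1 nM) converted ADP (0.1 mM) to ATP with PEP (0.5 mM) in imidazole buffer pH 7.2 with KCl and MgCl2, 1 h at room temperature. ATP was read by Kinase-Glo luminescence; data normalized to uninhibited and no-enzyme controls.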
* = called active by the depositor; ? = inconclusive; . = not tested or not shown; [ ] = dose if it differs, or a comment. Rows were chosen to be rich in hits. Some 1.3% of all compounds tested hit in one or more screens of this group. Calls come from the whole dose curve; as a rule, active = well fitted curve in the direction sought with a large enough effect; inconclusive = small, poorly fitted or top-dose-only effect, or another doubt; inactive = no such curve, though single readings can be large; an effect the other way counts as inactive or inconclusive. Unless noted, % is set by controls: 0 for no effect and ±100 for the full control effect; potency is the fitted concentration of half-maximal effect.

SMILES	Giardia FBPA inh	AMA1-RON2 inh	AmpC inh no detg	AmpC inh detg	LmPK inhibitor
CS(=O)(=O)NCc1ccccc1Br	.	.	-22%	-2%	.
O=C(NCCc1ccccc1)c1ccc2nc(-c3ccco3)c(-c3ccco3)nc2c1	?	1%	16µM*	-9%	7%
COc1ccc(-c2nc(C#N)c(NCCCN3CCOCC3)o2)cc1	-7%	26%	28µM*	5%	4%
Cc1cccc(-n2c(-c3csc(C)c3C)n[nH]c2=S)c1	1%	39%	-41%	?	11µM*
CCn1c2ccccc2c2cc(NC(=O)COC(=O)c3ccc(NC(=O)CC#N)cc3)ccc21	.	-21%	32µM*	0%	.
C=C[C@@H](c1ccccc1)[C@](C)(O)C(=O)O	.	-4%	.	.	.
CCOC(=O)CN1CC23C=CC(O2)C(C(=O)Nc2ccc(OCC)cc2)C3C1=O (configuration not stated)	1%	-2%	7.9µM*	?	-1%
Cc1ccc(OCC(=O)Nc2ccc3c(c2)nc(CCNC(=O)c2ccco2)n3C)cc1	.	.	.	8%	.
COc1cccc(-c2cn3nc4c(nc3n2)CCCC4)c1	?	16%	0%	-13%	11µM*
Cc1ccc2c(CC(=O)Nc3nnc(C(C)C)s3)coc2c1C	.	.	.	5%	.
CCN(CC)S(=O)(=O)c1ccc(N2CCCCC2)c(NC(=O)/C(C#N)=C/c2ccc(OC)cc2)c1	-1%	1%[11.6 µM]	4µM*	-2%	2%
Oc1ccc(-c2cn3ccccc3n2)cc1	-9%	0%	-4%	2%	22µM*
C=CSc1sc(Cl)c(N2CCOCC2)c1[N+](=O)[O-]	1%	?	-15%	4%	1%
O=C(CCCn1c(=O)oc2ccccc21)N1CCc2ccccc2C1	3%	?	-14%	-3%	-4%
COc1ccc(Oc2c(C(F)(F)F)oc3c(CN4CCCC(C)C4)c(O)ccc3c2=O)cc1 (configuration not stated)	.	.	.	29%	.
Cc1cc(SCC(=O)OC/C(O)=C(\C#N)c2nc3ccccc3[nH]2)c(C)cc1Br	-12%	86%	10µM*	-6%	0%
COc1cc(OC)c(OC)cc1/C=C/c1cc(C(=O)O)c2ccccc2n1	-17%	1%	-5%	2%	2%
Cc1cccc(-c2cc3c(nn2)-c2ccccc2C3=O)c1	-27%	-15%	-22%	-2%	7.1µM*
Cc1ccc(S(=O)(=O)Nc2cccc(-c3ccc(N4CCCCCC4)nn3)c2)cc1	4%	-11%	0.71µM*	-13%	10%
COC(=O)c1nn(-c2ccc(-c3ccccc3)cc2)cc1O	4%	11%	-19%	-17%	16µM*
N#CC1(NC(=O)Cn2ncc(Cl)c(Cl)c2=O)CCCCC1	.	2%	25µM*	-13%	.
Cc1cccc(Nc2ncnc3nc[nH]c23)c1	-7%	-4%	-19%	-8%	-12%
Cc1ccc(C(=O)Nc2ccc(C(=O)N/N=C/c3c[nH]c4ccccc34)cc2)cc1	-11%	26%	-31%	?	3%
CCOC(=O)C1(C)CCCN(C(=O)c2c(-c3ccccc3)noc2C)C1 (configuration not stated)	.	2%	.	.	.
Cc1cccc(/C(N)=N/OC(=O)c2ccc(F)cc2)c1	3%	16%	-21%	-9%	4.5µM*
COc1ccc(CCNC(=O)c2ccc3c(c2)CCN3S(=O)(=O)c2ccccc2)cc1OC	.	.	.	-3%	.
Cc1ccc(NC(=S)N2CCN(Cc3ccccc3)CC2)cc1	2%	-1%	0%	?	-1%
COc1ccc(N2CCN(C(=O)COC(=O)c3nc(Cl)ccc3Cl)CC2)cc1	.	-1%	.	.	.
Cc1ccc(S(=O)(=O)Nc2c(Cl)c(Cl)c(O)c3ccccc23)cc1	-10%	.	-40%	-1%	6.3µM*
COc1cc(/C=N/Nc2nncn2/N=C/c2ccc(O)c(OC)c2)ccc1O	?	11%	-30%	0%	14µM*

Source: PubChem (National Center for Advancing Translational Sciences (NCATS))
